Data: PubChem BioAssay (Tox21)
Records with an inconclusive call do not appear. Calls of active or inactive are those of the source. Calls come from the whole dose curve.

Experiments:
[1] = target: Acetylcholinesterase (Homo sapiens) (UniProt P22303); experiment: Acetylcholinesterase (AChE) small molecule antagonists: colormetric cell-based qHTS assay (AID 1347395); note: nearly all actives have a fitted effect of over 30% in size
How it was run: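 Colorimetric readout: DTNB quantifies thiocholine from acetylthiocholine hydrolysed by endogenous AChE of SH-SY5Y cells (2,000/well, plated overnight). Compound pretreatment 30 min, substrate incubation 90 min, both 37 C.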

[2] = target: Acetylcholinesterase (Homo sapiens) (UniProt P22303); experiment: Acetylcholinesterase (AChE) small molecule antagonists: enzyme-based qHTS assay (AID 1347397); settings: Potency: AChE enzyme activity inhibition; outcome: AChE enzyme activity inhibition; note: nearly all actives have a fitted effect of over 55% in size
How it was run: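 Recombinant human AChE, dispensed at 50 mU/mL, was preincubated with Tox21 10K compounds or DMSO vehicle for 30 min at room temperature. DTNB plus acetylthiocholine was then added, and thiocholine was measured colorimetrically after a further 10 min.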

[3] = target: Acetylcholinesterase (Homo sapiens) (UniProt P22303); experiment: Acetylcholinesterase (AChE) small molecule antagonists: fluorescence cell-based qHTS assay (AID 1347398); settings: Potency: AChE activity; outcome: AChE activity; note: nearly all actives have a fitted effect of over 50% in size
How it was run: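 Human SH-SY5Y cells were plated overnight at 37 C, exposed to compound for 30 min at 37 C, 5% CO2, then given acetylthiocholine plus Thiolite Green for 40 min at room temperature; thiocholine fluorescence (Ex/Em 490/520 nm) reports endogenous AChE activity.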

[4] = target: Acetylcholinesterase (Homo sapiens) (UniProt P22303); experiment: Acetylcholinesterase (AChE) small molecule antagonists: enzyme-based qHTS assay with human liver microsomes (AID 1347399); settings: Potency: qHTS inhibition; outcome: qHTS inhibition; note: nearly all actives have a fitted effect of over 60% in size
How it was run: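 Recombinant human AChE (50 mU/mL in the enzyme mix) and human liver microsomes (0.25 mg/mL final) were preincubated with compound and NADPH (0.25 mg/mL final) for 30 min at 37 C. Acetylthiocholine/DTNB was then added; thiocholine was read colorimetrically after 10 min at room temperature.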

Measured: Potency

Chain of Acetylcholinesterase (Homo sapiens) (P22303 whole entry, looked up): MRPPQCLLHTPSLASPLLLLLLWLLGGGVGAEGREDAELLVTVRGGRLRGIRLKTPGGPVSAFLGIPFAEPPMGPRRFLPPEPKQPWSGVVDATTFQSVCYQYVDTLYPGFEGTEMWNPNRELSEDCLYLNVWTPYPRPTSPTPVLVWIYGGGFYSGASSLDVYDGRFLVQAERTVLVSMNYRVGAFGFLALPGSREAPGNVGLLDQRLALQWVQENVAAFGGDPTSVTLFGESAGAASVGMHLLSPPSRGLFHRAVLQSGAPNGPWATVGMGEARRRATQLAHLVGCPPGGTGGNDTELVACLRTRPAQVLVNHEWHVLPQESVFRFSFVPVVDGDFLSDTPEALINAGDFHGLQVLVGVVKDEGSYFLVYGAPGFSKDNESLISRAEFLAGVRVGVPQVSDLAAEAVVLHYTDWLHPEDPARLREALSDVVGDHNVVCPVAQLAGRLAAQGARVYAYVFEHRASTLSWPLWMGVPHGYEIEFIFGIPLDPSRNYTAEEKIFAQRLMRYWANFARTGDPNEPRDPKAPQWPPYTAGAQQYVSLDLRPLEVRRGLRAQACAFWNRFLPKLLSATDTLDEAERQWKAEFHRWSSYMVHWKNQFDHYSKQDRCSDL

CCCCCC1CCCC(=O)O1 (stereo not given)
inactive: all assays above

CC(C)CCCCCCCOC(=O)c1ccc(C(=O)OCCCCCCCC(C)C)c(C(=O)OCCCCCCCC(C)C)c1
inactive: all assays above

Nc1ccc(Nc2ccccc2)cc1
inactive: all assays above

CC(C)c1ccc(C=O)cc1
inactive: all assays above

S=C1NC=NC2N=CNC12 (stereo not given)
inactive: all assays above

CC(=O)OC(C(=O)c1ccccc1)c1ccccc1 (stereo not given)
inactive: all assays above

CCC(C)c1ccccc1O (stereo not given)
inactive: all assays above

CCCCCCCCCCCCCOS(=O)(=O)O
inactive: all assays above

Clc1ccc(C(c2ccccc2Cl)C(Cl)Cl)cc1 (stereo not given)
inactive: all assays above

Cc1ccc(C(C)C)cc1
inactive: all assays above

CC(N)=O
inactive: all assays above

NS(=O)(=O)c1cc2c(cc1Cl)NC=NS2(=O)=O
inactive: all assays above

NC(N)=O
inactive: all assays above

Cc1cc(C)n(CO)n1
inactive: all assays above

CC(=O)[C@@]1(O)CC[C@H]2[C@@H]3C[C@H](C)C4=CC(=O)C=C[C@]4(C)[C@@]3(F)[C@@H](O)C[C@@]21C
inactive: all assays above

Cc1ccc(Cl)cc1
inactive: all assays above

O=C(Cl)c1ccc(C(=O)Cl)cc1
inactive: all assays above

CSc1ccc(C=O)cc1
inactive: all assays above

CN1C(=O)CC(c2ccccc2)C1=O (stereo not given)
inactive: all assays above

C=CCCCCCCCCC(=O)O
inactive: all assays above

Nc1ccc(S(=O)(=O)Nc2ccccn2)cc1
inactive: all assays above

O=C(CC(C(=O)OC1CCCCC1)S(=O)(=O)O)OC1CCCCC1 (stereo not given)
inactive: all assays above

CCC(C)C=O (stereo not given)
inactive: all assays above

C[C@H](CCC(=O)O)[C@H]1CC[C@H]2[C@@H]3[C@H](O)C[C@@H]4C[C@H](O)CC[C@]4(C)[C@H]3CC[C@]12C
inactive: all assays above

CCN(C=O)CC
inactive: all assays above

Cc1nnc(C(=O)NC(C)(C)c2nc(C(=O)NCc3ccc(F)cc3)c(O)c(=O)n2C)o1
inactive: all assays above

O=C(Nc1ccccc1)c1cc(Cl)ccc1O
inactive: all assays above

CC(=O)c1sc(C)nc1C
inactive: all assays above

O=C(CC(=O)c1ccccc1)c1ccccc1
inactive: all assays above

O=C(O)c1cc(O)c2c(c1)C(=O)c1cccc(O)c1C2=O
inactive: all assays above

COCCOC[C@H](CC1(C(=O)NC2CCC(C(=O)O)CC2)CCCC1)C(=O)Oc1ccc2c(c1)CCC2 (stereo not given in full)
inactive: all assays above

CN1[C@@H]2CC[C@H]1CC(OC(=O)c1c[nH]c3ccccc13)C2 (stereo not given in full)
inactive: all assays above

Clc1ccccc1C(c1ccccc1)(c1ccccc1)n1ccnc1
inactive: all assays above

C(=C(c1ccccc1)c1ccccc1)c1ccccc1
inactive: all assays above

Cc1ccc(N=Nc2c(O)ccc3ccccc23)c(C)c1
inactive: all assays above

C=Cc1ccc(O)c(OC)c1
inactive: all assays above

CCCCCCCC(=O)OC
inactive: all assays above

CC(C)Cc1ccccc1
inactive: all assays above

CCc1occc(=O)c1O
inactive: all assays above

O=C(OCCCCCOC(=O)c1ccccc1)c1ccccc1
inactive: all assays above
